Hit rate of the full screen: of about 360,000 compounds, about 11,000 (3.1%) were called active. Inconclusive results (about 2%) are left out. What follows is part of a selection rich in actives, with near analogues and random picks from the rest. Values without a mark were called inactive. No stated cut-off is given here; in the data, active means fluorescence intensity above about 16000; inconclusive means no clear call, values can overlap the other calls; inactive means below that.
experiment: compound fluorescence in toxin protease inhibitor counterscreen, primary screen, artefact control for toxin protease inhibitor project, biochemical, multiplex microsphere, HTS (AID 624483); conditions: compound autofluorescence counterscreen, microsphere flow cytometry; active compounds read high

Row | SMILES | fluorescence intensity
1 | CC1Cc2ccccc2N1C(=O)Cn1cnc2ccccc2c1=O (centres undefined) | 3200
2 | CCN(C(=O)CSc1nc(N)cc(=O)[nH]1)C1CCS(=O)(=O)C1 (centres undefined) | 3860
3 | O=C(NC1CCCCCC1)c1cccnc1Sc1ccc(Cl)cc1 | 2130
4 | O=C(Nc1ccc(Cl)c(C(F)(F)F)c1)C1Cc2c(-c3ccccc3Oc3ccccc3)ccnc2O1 (centres undefined) | 3930
5 | Cc1ccc(S(=O)(=O)N(Cc2cc3ccccc3[nH]c2=O)CC2CCCO2)cc1 (centres undefined) | 3240
6 | CN(C)S(=O)(=O)c1ccc(C(=O)NCCN=C2NS(=O)(=O)c3ccccc32)cc1 | 3720
7 | CCCCn1c(SCC(=O)N2CCOCC2)nc2c1c(=O)n(C)c(=O)n2C | 5590
8 | COc1ccccc1Nc1ncc(C(C)=O)c(C)n1 | 2840
9 | CCOc1ccc2[nH]c(=S)sc2c1 | 5910
10 | Cc1ccc(NS(=O)(=O)c2cc3c(cc2Br)NC(=O)CO3)cc1C | 2960
11 | CSc1ccc(/C=N/NC(=O)c2cccc(Cl)c2)cc1 | 2570
12 | O=C(COC(=O)CCc1nc2ccccc2c(=O)[nH]1)Nc1ccc(N2CCOCC2)cc1 | 4110
13 | COCCCNC(=S)NCCNc1nc2cc(C)c(C)cc2cc1C#N | 4720
14 | Oc1c(Cl)cc(Cl)cc1/C=N/c1ncn[nH]1 | 4010
15 | Clc1ccc(-c2cccc3nccn23)cc1 | 3770
16 | CCCN(CCC)C(=S)Nc1cc(C(=O)OC)ccc1C(=O)OC | 2240
17 | COc1cccc(N2CCN(C3CC(=O)N(c4ccc(Cl)cc4)C3=O)CC2)c1 (centres undefined) | 2900
18 | O=C(CN(CC1CCCO1)C(=O)CNS(=O)(=O)c1ccccc1)NCc1ccccc1 (centres undefined) | 4900
19 | Cc1ccc(-n2c(=O)c(C#N)cc3c(=O)n4ccccc4nc32)cc1C | 24200 (active)
20 | COc1cc(/C=N\NC(=O)c2nonc2N)c(OC)cc1Br | 2500
21 | CCOC(=O)C1=CC[C@@H](c2ccccc2)N(S(=O)(=O)c2ccc(C)cc2)[C@H]1c1cccc(OC)c1 | 6140
22 | COc1ccc(OC)c(NC(=O)CC(Cc2ccccc2OC)C(=O)O)c1 (centres undefined) | 21100 (active)
23 | CC(=O)c1ccc(Nc2nc(C(N)c3ccccc3Cl)cs2)cc1 (centres undefined) | 3780
24 | CCOC(=O)c1c(-c2ccccc2)oc2cc(Br)c(O)c(C=O)c12 | 3500

Row | SMILES | fluorescence intensity
25 | O=C(O)Cc1ccc(NC(=O)C2CCCCC2C(=O)O)cc1 (centres undefined) | 4130
26 | O=C(O)CCSc1nnc(-c2ccccc2)n1-c1ccccc1 | 22100 (active)
27 | CCOCCCNS(=O)(=O)Cc1ccccc1 | 18800 (active)
28 | C=C(C)CSc1nnc(-c2ccc(C)cc2)n1N | 9220
29 | O=[N+]([O-])c1ccc(C2C3C(c4ccccc4)=NC4(CCCCC4)N32)cc1 (centres undefined) | 7680
30 | O=C(c1ccc(Cl)c([N+](=O)[O-])c1)N1CCN(c2ccccc2)CC1 | 4410
31 | CCCCOc1ccc(Cl)cc1CSc1nncn1N | 20700 (active)
32 | CC(=O)NS(=O)(=O)c1ccc(NC(=S)NC(=O)C(C)(C)C)cc1 | 24700 (active)
33 | O=C(COC(=O)c1ccccc1NC(=O)c1ccco1)Nc1ccc2c(c1)OC(F)(F)O2 | 21800 (active)
34 | CC1=C(C(=O)N2CCOCC2)CC(CC(=O)NCCCN(C)C)C(=O)N1Cc1ccc(C(C)(C)C)cc1 (centres undefined) | 5880
35 | C=CCC[C@H](CCCCC)OC(=O)/C=C/[C@H](O)[C@@H](O)C[C@@H](O)CC=C | 4110
36 | O=C(NCc1ccco1)C1CCCN(S(=O)(=O)c2ccccc2)C1 (centres undefined) | 21200 (active)
37 | CC(C)(C)C(=O)N(Cc1ccccc1)c1ccccn1 | 4430
38 | COc1ccc(NC(=S)N2N=CCC2c2ccccc2)cc1 (centres undefined) | 22400 (active)
39 | CC(C)CN1CCC1(C)C(=O)Nc1ccc(OC(F)F)cc1 (centres undefined) | 3880
40 | CCN(CC)Cc1c(C(=O)OC)nnn1-c1nonc1N | 2240
41 | CCOc1ccc(-c2cn(S(=O)(=O)c3cccc4nsnc34)nc2N)cc1 | 4610
42 | CCOC(=O)[C@]12CCCC=C1N(Cc1cccc3ccccc13)C(=O)[C@H](CC(=O)NCC13CC4CC(CC(C4)C1)C3)C2 | 5880
43 | CCCCOc1ccc(C(=O)NCc2ccncc2)cc1 | 20300 (active)
44 | Cc1c(C(=O)Nc2ccccn2)oc2ccc(Br)cc12 | 5620
45 | CCNC(=O)C1(C)CCCN(C(=O)c2c(C)noc2C)C1 (centres undefined) | 2990
46 | COc1ccc(C(C)(NC(C)=O)c2nc(-c3ccc(S(C)(=O)=O)cc3)cs2)cc1 (centres undefined) | 2940
47 | CN1CCN(S(=O)(=O)c2ccc3[nH]cc(C(=O)O)c(=O)c3c2)CC1 | 21500 (active)
48 | O=C(CSc1nnc(Cc2ccccc2)n1-c1ccccc1)N1CCOCC1 | 16700 (active)

Row | SMILES | fluorescence intensity
49 | CCOC(=O)c1cccc(NC(=O)CCOc2ccccc2)c1 | 3720
50 | COC(=O)CCCCC1=CCC2C(=O)C=C(O)C2C1 (centres undefined) | 6010
51 | CN1CCN(c2ccc3c(c2)OC[C@H](Cc2ccccc2)NS3(=O)=O)CC1 | 5440
52 | COc1ccc(OC)c(NC(=O)Cc2cccs2)c1 | 3820
53 | O=C(CC(=O)c1cccnc1)c1ccccc1 | 3800
54 | Cn1c(CC(=O)Nc2ccc(F)cc2)nnc1SCC(=O)NC1CCCCC1 | 3940
55 | COc1cc(N2CCCC2)c(OC)cc1/C=C(/C#N)c1cccc(Br)c1 | 20000 (active)
56 | CCc1nc2c(OCCc3cccc(OC)c3)cccn2c1N(C)C(=O)c1ccc(C)cc1 | 3510
57 | Cc1ccc2nc(-c3ccccc3)c(CC3CCCCC3)n2c1 | 8550
58 | O=C(Cc1ccc(Cl)cc1)NCc1nc(-c2ccccc2)no1 | 3500
59 | COc1ccc(CC(=O)Nc2sc(Cc3ccccc3)c(C)c2C(N)=O)cc1 | 22200 (active)
60 | Cc1nc2c(OCc3cccc(Cl)c3)cccn2c1N(C)CC1CC1 | 3860
61 | COCCOC(=O)C1=C(C)NC(=O)CC1c1cc2c(cc1Br)OCO2 (centres undefined) | 22200 (active)
62 | CC(C)COc1ccc(C(=O)NNC(=O)CCC(=O)c2cccs2)cc1 | 4110
63 | Cc1ccc2[nH]c(=O)c(-c3nc4c(C)cccn4c3NCc3ccco3)cc2c1 | 2400
64 | COc1ccccc1NC(=O)CC(NCCN(C)C)C(=O)O (centres undefined) | 15400
65 | COC(=O)c1ccc(CNC(=O)C2CCC(=O)N(Cc3ccccn3)C2)cc1 (centres undefined) | 4790
66 | NC(=O)C1CCN(CC(O)CSc2ccc(F)cc2)CC1 (centres undefined) | 3520
67 | O=C(c1cccc(F)c1)N1CCN(c2ccc([N+](=O)[O-])c3cccnc23)CC1 | 3360
68 | COc1ccccc1C(=O)Nc1ccc(Nc2ccccc2)cc1 | 4350
69 | CCOc1ccc(C(C)=O)cc1COC(=O)CNC(=O)c1cccs1 | 6570
70 | Cc1ccc2nc(-c3ccco3)c(Cc3cccc(Cl)c3)n2c1 | 4970
71 | CN(Cc1cn(Cc2ccc(C(F)(F)F)cc2)nn1)C1CN(Cc2cn(Cc3ccc(C(F)(F)F)cc3)nn2)S(=O)(=O)C1 (centres undefined) | 5810
72 | COCCn1c(SCC(=O)c2[nH]c(C)c(C(C)=O)c2C)nc2ccccc2c1=O | 3120

Row | SMILES | fluorescence intensity
73 | O=C(Nc1ccc(-c2nnc(-c3ccccc3)o2)cc1)C1CCCO1 (centres undefined) | 23500 (active)
74 | O=C(CC[C@H]1O[C@@H](n2ccc(=O)[nH]c2=O)[C@H](O)[C@@H]1O)N[C@H](Cc1ccccc1)C(=O)NCc1ccco1 | 4020
75 | CCOc1cc(-c2nc3cc(C)ccn3c2NCC2CCCO2)ccc1O (centres undefined) | 4290
76 | COc1ccc(C2OCC3(CO2)SC(=O)NC3=O)cc1OC (centres undefined) | 2510
77 | O=C1c2cccnc2C(Nc2ccc(S(=O)(=O)N3CCCCCC3)cc2)N1Cc1ccccc1 (centres undefined) | 21600 (active)
78 | COc1ccc(C(O)c2nc(-c3ccc4c(c3)OCO4)cs2)cc1 (centres undefined) | 2970
79 | COc1ccc(-c2cc(=O)oc3cc(OC(C)C(=O)Nc4ccc(CN5CCOCC5)cc4)ccc23)cc1 (centres undefined) | 5340
80 | c1ccc(COc2ccccc2CNCc2cccnc2)cc1 | 7500
81 | CCOc1ccc(CCN2C(=O)C(=O)N([C@@H](Cc3ccc(O)cc3)CN3CCC[C@H]3CN3C(=O)C(=O)NC[C@@H]3CC(C)C)C[C@@H]2Cc2ccccc2)cc1 | 4410
82 | COc1ccc(CCNC(=O)c2cc3sccc3n2C)cc1OC | 21800 (active)
83 | CS(=O)(=O)C1=NN2C(=N)/C(=C\c3ccc(OCCOc4ccccc4)cc3)C(=O)N=C2S1 | 3680
84 | COc1ccc(S(=O)(=O)Nc2cccnc2)c(Cl)c1Cl | 3840
85 | CC1(C(=O)NS(=O)(=O)c2ccc3ccccc3c2)CCN1C(=O)C1(c2ccc(Cl)cc2)CCC1 (centres undefined) | 3400
86 | Cc1cccc(CN2CCN(C3CN(Cc4cn(Cc5cc(C)cc(C)c5)nn4)S(=O)(=O)C3)CC2)c1 (centres undefined) | 4640
87 | O=c1ccc(S(=O)(=O)N2CCCC2)cn1Cc1nc(-c2ccccc2)no1 | 3920
88 | CCOc1ccc(OCc2cccc(C(=O)N(CC)CC)c2)cc1 | 2210
89 | CCOC(=O)c1ccc(N2C(=O)CC(N3CCN(C(=O)c4ccccc4)CC3)C2=O)cc1 (centres undefined) | 2610
90 | CCOc1ccc(CCN2C(=O)C(=O)N([C@@H](CC(C)C)CN3CCC[C@H]3CN3C(=O)C(=O)NC[C@@H]3Cc3ccccc3)C[C@@H]2CC(C)C)cc1 | 4830
91 | CSc1nnc(-c2ccncc2)n1CCCN1CCCC1=O | 16700 (active)
92 | COC(=O)c1ccc2c(c1)S(=O)(=O)NC2C (centres undefined) | 5730
93 | Cc1ccc(C(c2nnnn2CS(=O)(=O)c2ccc(C)cc2)N2CCC(C)CC2)cc1 (centres undefined) | 4360
94 | Cc1ccc(NC(=O)CNCc2ccccn2)cc1S(=O)(=O)N(C)C | 4460

Source: PubChem BioAssay AID624483 (NMMLSC, 2012)
